# Bioassay records from PubChem BioAssay.
# An excerpt weighted towards active compounds, which were near 12% of everything screened.
# G9a inh = inhibitors of human histone lysine methyltransferase G9a. Q96KQ7. G9a H3K9 monomethylation, AlphaScreen, 2 h. Potency, µM (doses to about 102 µM), most hits filed as inhibitors. hit rate 8.8% among 350,000. AID 504332; also: nearly all actives have a fitted effect of over 75% in size
#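 Chemiluminescent proximity detection of H3K9 monomethylation, read after 10 min bead incubation in the dark. Reaction: 20 nM G9a, 500 nM biotin-H3K9 peptide, 20 uM SAM cofactor, 2 h, room temperature, following 15 min enzyme-compound preincubation.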
# TDP1 block = inhibitors of human tyrosyl-DNA phosphodiesterase TDP1; Q9NUW8; recombinant TDP1, AlphaScreen DNA substrate cleavage; Potency, µM (highest dose often 130 µM), actives largely listed as inhibitors; hit rate 0.28% among 350,000; AID 485290; also: nearly all actives have a fitted effect of over 40% in size
#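 AlphaScreen read-out: signal falls as enzyme removes the 3' tyrosine-FITC from a 5'-biotinylated DNA oligo (15 nM, 5 min, RT). Enzyme was E. coli-made recombinant Tdp1 at 1 nM, exposed to compound for 15 min beforehand; beads 10 ug/ml, 10 min.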
# BAZ2B block = blocks human BAZ2B | Q9UIF8 | AlphaScreen BAZ2B-H3K14Ac peptide displacement | Potency, µM (highest dose often 114 µM), hits mostly inhibitors | hit rate 4.4% among 360,000; also: nearly all actives have a fitted effect of over 60% in size
#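 Compounds, titrated to a top concentration of 110 uM, were incubated 30 min at room temperature with preformed BAZ2B/acetyl-K14 H3 peptide complex (50 nM each). Proximity signal was measured by AlphaScreen after 20 min with beads.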
# Sfp PPTase inh = inhibitors of Bacillus subtilis Sfp phosphopantetheinyl transferase; Q9F4F7; Biochemical Sfp PPTase activity, qHTS; Potency, µM, most hits filed as inhibitors; hit rate 3.5% among 310,000; AID 1490;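 also: the enzyme is Sfp with the accession as filed and its product quenches rhodamine fluorescence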
#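 Fluorescence-quenching assay: 15 nM Sfp-PPTase preincubated 15 min at room temperature with compound, then 5 uM rhodamine-CoA and 12.5 uM BHQ-2-labelled YbbR peptide added. Fluorescence (ex 525/em 598 nm) read at start and after 30 min; difference gives rate.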
# HP1b chromo inh = HP1-beta chromodomain-methylated histone interaction inhibition; P83916; AlphaScreen HP1-beta / biotin-H3K9me3 peptide binding; Potency, µM (doses to about 114 µM), most hits filed as inhibitors; hit rate 0.56% among 390,000; AID 540317; also: nearly all actives have a fitted effect of over 70% in size
#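 HP1-beta protein (50 nM final) preincubated 30 min at room temperature with biotinylated H3(1-18)K9me3 peptide (50 nM) in PBS pH 7.4, 0.01% Tween-20, then compound added for 30 min. AlphaScreen streptavidin donor/nickel chelate acceptor beads (10 ug/mL final), 30 min dark, luminescence read.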
# JMJD2A Tudor inh = blocks the human JMJD2A Tudor domain; O75164; AlphaScreen JMJD2A-Tudor / H3K4me3 peptide binding; Potency, µM (titrated, usually from 114 µM), actives largely listed as inhibitors; hit rate 4.4% among 390,000; AID 504339; also: nearly all actives have a fitted effect of over 50% in size
# Numbers stand for hits; . = inactive; ? = inconclusive; / = no result given; [ ] = dose if it differs, or a comment. Calls follow the shape of the dose curve; as a rule, active = well fitted curve in the direction sought with a large enough effect; inconclusive = small, poorly fitted or top-dose-only effect, or another doubt; inactive = no such curve, though single readings can be large; an effect the other way counts as inactive or inconclusive.
SMILES,G9a inh,TDP1 block,BAZ2B block,Sfp PPTase inh,HP1b chromo inh,JMJD2A Tudor inh
N#CC(c1ccc(Cl)cc1)c1ccc2c(C(F)(F)F)cc(C(F)(F)F)nc2n1 (centres undefined),11µM,.,32µM,.,8.9µM,50µM
CC(=O)Nc1ccc(NC(=O)c2ccc(Cl)nc2)cc1,/,.,.,.,.,.
Cc1ccc(CN2CCN(/N=C/c3ccc(C)s3)CC2)cc1,.,.,39.8µM,.,?,?
Cc1cc(C)nc(SCC(=O)OCC(=O)N(C)c2c(N)n(Cc3ccccc3)c(=O)[nH]c2=O)n1,.,.,.,.,.,.
CC(=O)N(C)c1ccc(N=Cc2c(O)ccc3ccccc23)cc1,4µM,/,.,.,.,?
N#CC1=C(N)NC(SCC(=O)Nc2ccccc2)=C(C#N)C12CCCC2,.,.,.,.,.,.
O=C(Nc1ccccc1OC(=O)c1ccccc1)c1ccccc1,/,/,/,/,.,.
Nc1nnc(/C=C/c2ccccc2Cl)s1,50µM,.,.,.,.,.
O=C(Nc1ccc(-c2cn3c(n2)SCC3)cc1)c1ccco1,28.2µM,.,.,.,.,.
Nc1n[nH]c(C2CC2)c1N=Nc1ccc(Cl)c(Cl)c1,.,/,.,.,?,?
CCn1c(C2CCN(S(=O)(=O)c3ccc(OC)cc3)CC2)n[nH]c1=S,14µM,.,.,.,.,6.3µM
COc1ccc(-c2nnc(SCC(=O)Nc3cccc(C(F)(F)F)c3)nc2-c2ccc(OC)cc2)cc1,.,.,.,/,.,?
O=C(COc1ccc(F)cc1)Nc1ccc2nc(SCc3ccccc3)sc2c1,.,.,.,/,.,.
Cc1ccc(C)c(OCC(=O)Nc2ccccc2C(=O)N2CCOCC2)c1,89µM,.,.,.,.,.
O=C(COC(=O)c1ccc2ccccc2c1O)Nc1ccccc1,?,.,.,/,.,.
COc1cc(O)c(C(CCN2CCCC2)c2ccc3c(c2)OCO3)c(OC)c1 (centres undefined),.[12.7 µM],.,?,.,.,?
CC(C)CN(C(=O)COC(=O)C(C)N1C(=O)c2ccccc2C1=O)c1c(N)n(Cc2ccccc2)c(=O)[nH]c1=O (centres undefined),35µM,.[0.505 µM],.,/,.,.
O=C(CCCCCn1c(=S)[nH]c2ccc(N3CCOCC3)cc2c1=O)NCc1cccc(Cl)c1,.,.,.,.,.,.
CCOC(=O)c1c(NC(=O)CSc2ncccn2)sc2c1CC(C)(C)NC2(C)C,.,.,.,.,.,.
O=C(CSc1nnc(-c2ccccc2)n1Cc1ccco1)Nc1ccc2c(c1)OCCO2,39.8µM,.,.,44.7µM,.,.
Fc1ccc(Br)cc1C1C=C(c2ccc(Br)s2)Nc2ncnn21 (centres undefined),10µM,.,?,56µM,.,?
CCCCNc1c(-c2cccc(-c3ccc(OC)cc3)c2)nc2ccc(C)cn12,.[2.33 µM],.,45µM,/,.,25µM
CCc1ccc(C(=O)NNC(=S)Nc2ccc(S(N)(=O)=O)cc2)s1,7.9µM,.,.,.,.,.[11.4 µM]
COc1ccc(C(=O)N(Cc2ccccc2)Cc2ccccc2)c(O)c1,/,.,/,/,/,.
C=CCn1c(-c2cc(-c3ccccc3)sc2N)n[nH]c1=S,/,.,.,79.4µM,.,.
SMILES,G9a inh,TDP1 block,BAZ2B block,Sfp PPTase inh,HP1b chromo inh,JMJD2A Tudor inh
O=[N+]([O-])c1ccc(C2Nc3cccc4cccc(c34)N2)cc1,28µM,.,45µM,22µM,?,?
COCCCNCCCCOc1ccc(C)cc1[N+](=O)[O-],11µM,.,?,.,?,5.6µM
COC(=O)c1c(NC(=O)c2ccccc2)sc(C(N)=O)c1C,.,.,.,.,.,.
Cc1cc2c(OCC(CNC(C)(C)C)OC(=O)c3ccccc3)cccc2[nH]1 (centres undefined),16µM,.,/,.,/,/
COc1ccc(NC(=O)N2CC[C@@]3(CCCN(C(C)=O)C3)C2)cc1,.[12.7 µM],/,/,?,/,/
O=C1C=CC(=O)N1c1ccc2c(c1)C(NC(=O)C(F)(F)F)c1ccccc1-2 (centres undefined),/,/,/,/,12.6µM,7.94µM
O=C(c1ccc2c(c1)N(Cc1cccc(Cl)c1)C(=O)c1ccccc1S2(=O)=O)N1CCN(c2cccc(C(F)(F)F)c2)CC1,.,.,.,/,.,.
COc1ccc(CCC(C)N2CCOCC2)cc1 (centres undefined),.,/,.,.,.,.
Cc1ccc(S(=O)(=O)Cn2nnnc2C(C(C)C)N2CCc3ccccc3C2)cc1 (centres undefined),?,.,?,.,.,28µM
CCN1CCN(c2ccc(S(=O)(=O)N3CCOCC3)cc2NC(=O)c2ccc(F)cc2Cl)CC1,39.8µM,.,.,/,.,.
COc1ccccc1-c1nnc(C2CCN(S(=O)(=O)c3ccc(F)c(C)c3)CC2)o1,?,.,.,/,.,.
COc1cc(-c2nc(-c3ccc4c(c3)-c3ccccc3S4(=O)=O)c(-c3ccccc3)[nH]2)cc(OC)c1OC,45µM,.,.,.,.,.
O=C(N/N=C\c1ccco1)c1cncc(Br)c1,.,.,.,.,/,/
COc1ccc(C(=O)NC(C)c2nnc(SCc3ccc(Cl)c(Cl)c3)n2C)cc1 (centres undefined),32µM,.,?,.,.,.
O=C1Cc2cc(S(=O)(=O)N3CCN(c4ccc(Cl)cc4)CC3)ccc2N1,/,/,/,/,/,.
CC1Cc2ccccc2N1CC(=O)Nc1ccc(N2CCOCC2)cc1 (centres undefined),?,.,?,.,.,?
NC(C(=O)O)C1ON=C(Cl)C1O (centres undefined),/,/,/,/,.,79µM
Cc1ccc(-n2c(C)cc(C(=S)N3CCOCC3)c2C)cc1C,/,.,50.1µM,.,?,44.7µM
COc1ccc(-c2cc3ccc(O)cc3oc2=O)cc1OC,.,79µM,.,.,.,.
CCOC(=S)SCC(=O)Nc1ncc(C)s1,/,.,.,16µM,.,.
Cc1ccccc1C(=O)NCCCNC(=O)c1ccccn1,50µM,.,.,.,.,.
COc1ccc(OC)c(NC(=O)C(NS(=O)(=O)c2ccc3c(c2)CCCC(=O)N3)C(C)C)c1 (centres undefined),.,.,.,/,.,.
Cc1ccc(NC(=O)Cc2c(C(=O)O)n(C)c3ccccc23)cc1F,.,.,.,.,.,44.7µM
CCOc1ccccc1NC(=O)C(OC(=O)C1CC1)c1ccccc1 (centres undefined),.,.,.,.,.,.
CN(C)NC1=CC(=[N+]2CCCC2)CC(C)(C)C1,?,.,.,.,.,.
